About 83,000 compounds went through this panel and 20% of them were active in at least one assay; those are over-represented in the sample as a whole.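 Activity criterion: percent growth below 10, measured after cells in 96-well plates were exposed to a single compound concentration for 48 hours.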 Unmarked numbers belong to inactive results. Calls of active or inactive are those of the source.

14 molecules from PubChem BioAssay (NCI) can be followed below.

Among the test systems are DU-145 prostate; K-562 leukemia; MALME-3M melanoma; MDA-MB-231 breast; RXF 393 renal; SF-268 CNS; SF-295 CNS; SF-539 CNS; UACC-257 melanoma; M14 melanoma.
Holding throughout (experiment): NCI-60 one-dose screen, 48 h (100 = growth as untreated, 0 = no growth, -100 = all killed)
What all share (conditions): 10 µM unless noted

As to `COc1ccc2c(c1)[nH]c(=O)c1c3cc(C)c(C)cc3cn21`, the growth in the test on DU-145 prostate was -68% (active); in the test with K-562 leukemia it was 35.9%; in the test with MALME-3M melanoma, 15.6%; with MDA-MB-231 breast, -35.7% (active); in the test on RXF 393 renal, -48.6% (active); with SF-268 CNS, -3.98% (active). In addition, the growth in the test on SF-295 CNS is -51.7% (active); with SF-539 CNS it was 8.86% (active); in the test on UACC-257 melanoma, 66.8%; in the test with M14 melanoma it was -33.5% (active).
With `O=[N+]([O-])c1cccc(-c2nc3sccn3c2-c2ccnc(NCCCNS(=O)(=O)c3ccc(C(F)(F)F)cc3)n2)c1`, the growth with DU-145 prostate is 47.3%; in the test with K-562 leukemia it was 20.6%; in the test with MALME-3M melanoma, 30.5%; in the test on MDA-MB-231 breast it was 57.3%; with RXF 393 renal it was 55.6%; in the test on SF-268 CNS, 38.1%. The growth was 27.2% with SF-295 CNS, 70.9% in the test with SF-539 CNS, 37.4% with UACC-257 melanoma and 27.7% with M14 melanoma.
On to `O=C(CSc1nc2ccccc2[nH]1)c1ccc(N2CCOCC2)cc1`, for which the growth with DU-145 prostate was 107%; in the test on K-562 leukemia, 99.5%; with MALME-3M melanoma, 100%; in the test with MDA-MB-231 breast it was 103%; in the test with RXF 393 renal, 98.1%; with SF-268 CNS, 103%. Also, the growth was 96.8% in the test on SF-295 CNS, 100% in the test on SF-539 CNS, 102% in the test on UACC-257 melanoma and 106% with M14 melanoma.
In the case of `COc1ccncc1S(=O)(=O)NC(=O)Nc1ccc(Cl)c(Cl)c1`, the growth with DU-145 prostate was 109%; with K-562 leukemia, 77.5%; in the test on MALME-3M melanoma, 90.1%; with MDA-MB-231 breast it was 100%; in the test with RXF 393 renal, 79.3%; in the test on SF-268 CNS, 91%. For the same molecule, the growth is 85.4% with SF-295 CNS, 107% in the test on SF-539 CNS and -32.8% (active) in the test on UACC-257 melanoma.
`COc1ccc(Nc2ncccc2C(=O)NCc2cn(Cc3cccc(Oc4ccccc4)c3)nn2)c(OC)c1`: the growth was 4.02% (active) in the test with DU-145 prostate; 21.3% in the test on K-562 leukemia; 46.4% with MALME-3M melanoma; 23.9% with MDA-MB-231 breast; 6.03% (active) with RXF 393 renal; 36.6% with SF-268 CNS. Further, the growth in the test on SF-295 CNS is 7.69% (active); in the test on SF-539 CNS it was 5.94% (active); in the test with UACC-257 melanoma it was 85.5%; in the test with M14 melanoma, 14.2%.
Turning to `O=C1C2(c3ccccc3)C(c3ccccc3)=C(c3ccccc3)C1(c1ccccc1)C1CC=CC12` (configuration not stated), the growth was 101% in the test with DU-145 prostate; 69.3% in the test with K-562 leukemia; 82.9% in the test on MALME-3M melanoma; 70.7% with MDA-MB-231 breast; 84.6% in the test on RXF 393 renal; 91.1% in the test with SF-268 CNS. Further, the growth with SF-295 CNS was 68.1%; with SF-539 CNS, 89.3%; with UACC-257 melanoma, 78.4%; in the test with M14 melanoma, 95.4%.
As to `C/C(=N/NC(=S)Nc1ccccc1)c1nc2ccc(Cl)cc2[nH]1`, the growth with DU-145 prostate was -99.1% (active); in the test with K-562 leukemia, -9.4% (active); in the test with MALME-3M melanoma, -74% (active); in the test with MDA-MB-231 breast, -21.4% (active); in the test on RXF 393 renal, -91.5% (active); in the test with SF-268 CNS, -89.6% (active). Moreover, the figures for the growth in the test on SF-295 CNS, in the test with SF-539 CNS and in the test on UACC-257 melanoma were -58.6% (active), -72.1% (active) and -94.9% (active), respectively.
`O=C(c1ccccc1)C1OC1c1ccc([N+](=O)[O-])cc1` (configuration not stated): the growth is 67.9% in the test on DU-145 prostate; 32.6% with K-562 leukemia; 83.6% in the test on MALME-3M melanoma; 78.4% in the test on MDA-MB-231 breast; 77.8% in the test with RXF 393 renal; 79.2% in the test with SF-268 CNS. Moreover, the growth was 97% in the test with SF-295 CNS, 96.5% in the test on SF-539 CNS, 68.1% with UACC-257 melanoma and 48.2% with M14 melanoma.
As to `O=[N+]([O-])c1ccc(-c2cn(-c3ccccc3)c(-c3ccccc3)n2)cc1`, the growth in the test with DU-145 prostate was 109%; in the test on K-562 leukemia it was 62.5%; with MALME-3M melanoma, 141%; in the test with MDA-MB-231 breast, 49.5%; with RXF 393 renal, 65.3%; in the test on SF-268 CNS, 91.4%. The values for the growth with SF-295 CNS, in the test on SF-539 CNS and in the test on UACC-257 melanoma were -21.1% (active), 116% and -2.3% (active), respectively.
For `Cc1ccc(/C=C2\CN(C(=O)CCN3CCC(=NO)CC3)C/C(=C\c3ccc(C)cc3)C2=O)cc1`, the growth was 21.6% in the test with DU-145 prostate; 4.38% (active) in the test with K-562 leukemia; -27.6% (active) in the test with MALME-3M melanoma; -13.8% (active) with MDA-MB-231 breast; -77.7% (active) in the test on RXF 393 renal; 12.9% in the test on SF-268 CNS. In addition, the growth is -1.83% (active) in the test with SF-295 CNS, -18% (active) with SF-539 CNS, 44.9% in the test with UACC-257 melanoma and 5.63% (active) in the test with M14 melanoma.
As to `CN(C)c1cccc2c(S(=O)(=O)/N=C(\N)Nc3nc4ccccc4s3)cccc12`, the growth with DU-145 prostate was 96%; in the test with K-562 leukemia, 21.9%; with MALME-3M melanoma, 73.7%; in the test on MDA-MB-231 breast it was 68.3%; in the test with RXF 393 renal, 54.6%; in the test on SF-268 CNS, 69.7%. Moreover, the growth in the test on SF-295 CNS is 33.6%; with SF-539 CNS, 52.4%; in the test with UACC-257 melanoma, 78.3%; in the test on M14 melanoma, 45.3%.
Turning to `Nc1ccc(C(=O)CSc2nc3ccccc3[nH]2)cc1`, the growth is 103% in the test with DU-145 prostate; 103% in the test with K-562 leukemia; 107% with MALME-3M melanoma; 105% with MDA-MB-231 breast; 110% with RXF 393 renal; 99.4% with SF-268 CNS. Besides, the growth was 98.1% with SF-295 CNS, 104% in the test on SF-539 CNS, 107% in the test on UACC-257 melanoma and 108% in the test with M14 melanoma.
Take `C/C=C(\C)C(C(=O)NC1CCCCC1)N(C(=O)C1CCc2cc(F)ccc2O1)c1ccc(Cl)cc1` (configuration not stated): the growth was 108% in the test on DU-145 prostate; 99.7% with K-562 leukemia; 109% in the test on MALME-3M melanoma; 103% in the test with MDA-MB-231 breast; 109% in the test on RXF 393 renal; 97.2% in the test on SF-268 CNS. Also, the growth was 97.5% with SF-295 CNS, 98.2% with SF-539 CNS, 98.8% in the test on UACC-257 melanoma and 103% with M14 melanoma.
On to `CCOC(=O)c1c(/N=C2\SC(=O)/C(=C\C(=O)OC)N2NC)sc2c1CCN(C(=O)OCC)C2`, for which the growth was 101% in the test with DU-145 prostate; 99.9% in the test on K-562 leukemia; 101% in the test on MALME-3M melanoma; 100% with MDA-MB-231 breast; 106% in the test with RXF 393 renal; 96.2% in the test with SF-268 CNS. In addition, the growth with SF-295 CNS was 98.7%; in the test with SF-539 CNS, 96.9%; with UACC-257 melanoma, 101%; in the test with M14 melanoma, 91.7%.
